Each structure is given as a SMILES string. Records with an inconclusive call do not appear. Active and inactive are the calls of the source. Calls come from the whole dose curve; as a rule, active = well fitted inhibition curve with a large enough effect; inconclusive = small, poorly fitted or top-dose-only effect; inactive = flat fitted curve, though single readings scatter.

The values that follow come from PubChem BioAssay (NCATS).

Common to all, as to assay: qHTS profiling for inhibitors of Plasmodium falciparum proliferation (AID 504749); note: nearly all actives have a fitted effect of over 60% in size
Conditions in all cases: P. falciparum in erythrocytes, SYBR Green DNA, 72 h; series mostly up to 28.7 µM
(In general: In qHTS, concentration-response curves come from the screen itself.)

One experiment deals with CP194. In short, it runs like this: (§1)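 SYBR Green fluorescence (ex 485 nm, em 535 nm) reports parasite DNA after 72 h compound exposure of infected red cells at 0.3% parasitemia, 2.5% hematocrit; signal normalized to 0.29 uM artemisinin and vehicle wells.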
The test system of a further experiment is CP201. The essentials:
as §1

A further experiment deals with CP203. In short, it runs like this:
as §1

The subject of the next experiment is CP211. In short, it runs like this:
as §1

The subject of the next experiment is CP215. The essentials:
as §1

A further experiment relates to CP217. The essentials: as §1
The subject of a further experiment is CP237. In short, it runs like this:
as §1

A further experiment concerns CP238. In short, it runs like this: as §1
Another experiment relates to CP247. The essentials: as §1
The test system of the next experiment is CP250. In short, it runs like this:
as §1

The test system of a further experiment is CP252. The essentials: as §1
Another experiment concerns CP256. The essentials:
as §1

A further experiment relates to CP260. The essentials: as §1
A further experiment relates to CP262. The essentials:
as §1

The next experiment deals with CP265. In short, it runs like this: as §1
The next experiment concerns CP266. The essentials:
as §1

Another experiment relates to CP269. In short, it runs like this: as §1
Another experiment concerns CP286. In short, it runs like this: as §1
For a further experiment, the system named is CP291. The essentials:
as §1

The subject of a further experiment is CP268. The essentials: as §1
Potency is the fitted concentration of half-maximal effect.

In the case of `CN(C)C=Nc1c(I)cc(I)c(CCC(=O)O)c1I`, the Potency entry in the experiment on CP194, in the experiment on CP201, in the experiment on CP203, in the experiment on CP211, in the experiment with CP215 and with CP217 was “inactive” throughout. For the same molecule, the Potency entry with CP237, with CP238, with CP247, in the experiment with CP250, with CP252 and in the experiment with CP256 was “inactive” each time. In addition, the Potency entry in the experiment on CP260, in the experiment with CP262, with CP265, with CP266, in the experiment with CP269 and in the experiment on CP286 was “inactive” each time. Also, the Potency entry in the experiment with CP291 was “inactive”.

Regarding `O=C(O)[C@H]1C(=CCO)O[C@H]2CC(=O)N12`, the Potency result in the experiment with CP194, with CP201, in the experiment on CP203, in the experiment on CP211, with CP215 and in the experiment on CP217 was “inactive” throughout. In addition, the Potency result in the experiment with CP237, in the experiment on CP238, in the experiment on CP247, in the experiment with CP250, with CP252 and with CP256 was “inactive” throughout. Further, the Potency entry with CP260, in the experiment with CP262, in the experiment with CP265, with CP268, in the experiment on CP269 and in the experiment with CP286 was “inactive” each time. For the same molecule, in the experiment with CP291, the Potency entry was “inactive”.

Consider `CC1=C(/C=C/C(C)=C/C=C/C(C)=C/C(=O)Oc2c(C)c(C)c3c(c2C)CC[C@@](C)(CCC[C@H](C)CCC[C@H](C)CCCC(C)C)O3)C(C)(C)CCC1`, for which the Potency result with CP194, in the experiment with CP201, in the experiment with CP203, in the experiment on CP211, in the experiment on CP215 and with CP217 was “inactive” throughout. In addition, the Potency entry with CP237, in the experiment on CP238, in the experiment on CP247, in the experiment with CP250, in the experiment with CP252 and with CP256 was “inactive” each time. Moreover, the Potency entry with CP260, with CP262, in the experiment on CP265, in the experiment with CP268, with CP269 and in the experiment on CP286 was “inactive” each time. Moreover, the Potency entry with CP291 was “inactive”.

For the molecule `Oc1ccc(Cl)c2c1CCC2`, the Potency result in the experiment with CP194, with CP201, in the experiment with CP203, in the experiment with CP211, with CP215 and with CP217 was “inactive” each time. The Potency result in the experiment on CP237, in the experiment with CP238, with CP247, in the experiment on CP250, in the experiment with CP252 and with CP256 was “inactive” throughout. Also, the Potency entry with CP260, with CP262, in the experiment on CP265, in the experiment with CP268, in the experiment on CP269 and with CP286 was “inactive” each time. Also, the Potency entry with CP291 is “inactive”.

As for `CN(C)CCOc1ccc(/C(=C(/CCCl)c2ccccc2)c2ccccc2)cc1`, the Potency result in the experiment on CP194, in the experiment on CP201, in the experiment on CP203, with CP211, with CP215 and with CP217 was “inactive” throughout. Besides, the Potency result with CP237, with CP238, in the experiment with CP247, in the experiment on CP250, with CP252 and in the experiment on CP256 was “inactive” throughout. The Potency entry in the experiment with CP260, with CP262, in the experiment with CP265, in the experiment with CP266, in the experiment with CP268 and with CP269 was “inactive” each time. Moreover, the Potency entry with CP286 and with CP291 was “inactive” in each case.

Regarding `CC(C)[C@@H](N)C(=O)O`, the Potency entry in the experiment with CP194, in the experiment on CP201, in the experiment on CP203, in the experiment on CP211, with CP215 and in the experiment on CP217 was “inactive” throughout. In addition, the Potency entry in the experiment with CP237, in the experiment on CP238, in the experiment on CP247, in the experiment on CP250, in the experiment with CP252 and with CP256 was “inactive” each time. Also, the Potency entry in the experiment on CP260, in the experiment on CP262, in the experiment on CP265, with CP266, in the experiment with CP268 and in the experiment on CP269 was “inactive” in each case. Further, the Potency entry with CP286 and with CP291 was “inactive” throughout.

Take `C=Cc1ccc(S(=O)(=O)O)cc1`: the Potency entry with CP194, in the experiment on CP201, in the experiment on CP203, in the experiment on CP211, in the experiment on CP215 and in the experiment on CP217 was “inactive” each time. Further, the Potency entry with CP237, in the experiment with CP238, in the experiment on CP247, with CP250, in the experiment with CP252 and in the experiment on CP256 was “inactive” throughout. In addition, the Potency result with CP260, in the experiment with CP262, in the experiment with CP265, in the experiment on CP266, with CP268 and with CP269 was “inactive” in each case. In addition, the Potency result with CP286 and in the experiment on CP291 was “inactive” each time.

In the case of `CC1C(=O)CC2C3(C)CCC2(C(C)C(=O)O)C(=O)C13` (stereo not given), the Potency result in the experiment on CP194, with CP201, in the experiment with CP203, in the experiment with CP211, in the experiment on CP215 and in the experiment on CP217 was “inactive” each time. Further, the Potency result in the experiment on CP237, in the experiment with CP238, in the experiment on CP247, in the experiment on CP250, in the experiment on CP252 and in the experiment on CP256 was “inactive” each time. Besides, the Potency entry in the experiment with CP260, in the experiment on CP262, with CP265, in the experiment with CP266, in the experiment with CP268 and with CP269 was “inactive” in each case. Also, the Potency result in the experiment on CP286 and in the experiment on CP291 was “inactive” in each case.

On to `COc1ccc2c(c1)OC(C)(C)C(c1ccccc1)C2c1ccc(OCCN2CCCC2)cc1` (stereo not given), for which the Potency with CP194 is 6.75 µM (active); with CP201, 5.36 µM (active); in the experiment on CP203 it was 12 µM (active); in the experiment with CP211 it was 10.7 µM (active); with CP215, 9.53 µM (active); with CP217 it was 3.16 µM (active). In addition, the Potency in the experiment with CP237 was 3.98 µM (active); in the experiment with CP238 it was 11.2 µM (active); in the experiment with CP247 it was 2.51 µM (active); in the experiment on CP250, 4.47 µM (active); with CP252, 3.98 µM (active); in the experiment with CP256 it was 4.47 µM (active). In addition, the Potency in the experiment on CP260 is 3.98 µM (active); in the experiment on CP262, 4.78 µM (active); in the experiment with CP265 it was 3.98 µM (active); with CP266, 15.1 µM (active); with CP269 it was 5.36 µM (active); with CP286, 3.16 µM (active). Further, the Potency in the experiment on CP291 was 6.01 µM (active).

As for `c1ccc(-n2cnnn2)cc1`, the Potency entry in the experiment with CP194, with CP201, in the experiment on CP203, in the experiment on CP211, in the experiment with CP215 and in the experiment on CP217 was “inactive” each time. The Potency result with CP237, with CP238, with CP247, with CP250, with CP252 and with CP256 was “inactive” each time. In addition, the Potency result in the experiment with CP260, with CP262, in the experiment on CP265, with CP266, in the experiment on CP268 and in the experiment on CP269 was “inactive” throughout. Also, the Potency entry in the experiment with CP286 and in the experiment with CP291 was “inactive” throughout.
